Source: PubChem (several laboratories)
The list is not random: actives were taken first. Their share in the collection is about 2.1%.
IL1B cytotox = HUVEC cytotoxicity counter-screen, IL-1B stimulated. hit rate 0.41% among 94,000. HUVEC cell count loss, Hoechst imaging. cell count reduction, % at 2 µM;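 active = cell count reduction more than 3 SD above the screen-wide mean, cut at about 70% in these data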;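 note: normalized per plate to untreated control cells as the no-loss baseline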
Measles CPE = protection of cells from measles virus; Measles virus-infected cells, CPE protection, absorbance; protection (pct of control), % at 4 µM; hit rate 1.5% among 140,000; in the data active = protection mostly above about 24%, no sharp cut-off; inactive = mostly below about 26%
IL1B NFkB inh = blocks IL-1B driven NFkB nuclear translocation in HUVEC cells. HUVEC IL-1B NFkB p65 nuclear translocation imaging. inhibition, % at 2 µM. hit rate 0.43% among 94,000. AID 796;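 active = inhibition above about 30% together with a positive call from visual inspection of the well image, limit read from the data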;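 note: nuclear over cytoplasmic p65 intensity ratio measured by imaging; 0% = IL-1B stimulated DMSO wells and 100% = unstimulated DMSO wells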
IL1B NFkB pot = enhances IL-1B driven NFkB nuclear translocation. HUVEC IL-1B NFkB p65 nuclear translocation imaging. activation, % at 2 µM. hit rate 0.3% among 94,000. AID 819;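 active = activation above 40%, about the mean plus 3 SD, also judged a hit on visual image review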;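 note: percent activation is computed from the nuclear over cytoplasmic p65 intensity ratio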
Active calls of the source: *; . = no result shown.

SMILES	IL1B cytotox	Measles CPE	IL1B NFkB inh	IL1B NFkB pot
O=C(Cn1ncc2ccccc21)N1CCc2ccccc21	.	45*	.	.
CCOC(=O)CSc1nnc(-c2ccco2)n1-c1ccccc1	0	23	-7	7
O=C(O)c1ccccc1C(=O)N1CCN(c2ccccc2)CC1	3	45*	7	-7
CC(Sc1nnc(C(F)(F)F)n1C)C(=O)NC(N)=O (stereo not given)	-5	60*	-8	8
O=C(O)c1cccc2c1C(=O)N(Cc1ccncc1)C2	-12	72*	6	-6
CC(=O)c1c(C)n(C)c2ccc(O)cc12	-12	39*	-16	16
Cc1c(C(=O)N2CCN(C)CC2)oc2c1C(=O)CC(C)(C)C2	3	3	6	-6
CCn1c(SCc2ccc(C#N)cc2)nnc1-c1ccc(S(=O)(=O)N2CCCCC2)cc1	1	7	0	0
COC(=O)c1c(NC(=O)CN2CCN(c3ccccc3OC)CC2)c2c(C)cccc2n1C	-30	12	-11	11
Cc1occc(=O)c1OC(=O)Nc1ccc(Cl)c(Cl)c1	.	9	.	.
COCCN(C(=O)Nc1ccccc1)c1ccccc1C	-14	58*	-3	3
CCCn1c(=S)[nH]c2cc(C(=O)N3CCc4ccccc43)ccc2c1=O	-13	12	-10	10
CC(C)(C)NC(=O)CSc1nc2ccc(NC(=O)CSc3nnnn3Cc3ccccc3)cc2s1	7	44*	-10	11
O=C(CCCOc1ccccc1)N1CCCc2ccccc21	5	19	55*	-55
CCC(=O)N1CCCc2cc(S(=O)(=O)N3CCN(c4ccccn4)CC3)ccc21	.	6	.	.
OC(Cc1nc2ccccc2[nH]1)c1ccccc1Cl (stereo not given)	-66	51*	-9	9
COc1ccc(CCNC(=O)CSc2nnc(-c3ccc(F)cc3)o2)cc1OC	1	6	-9	9
COc1cc(/C=C/C(=O)N2CCOCC2)ccc1OCc1ccccc1	.	94*	.	.
COCCN(CCOC)c1nc(S(=O)(=O)c2ccc(C)cc2)c(Cl)s1	-5	28*	0	0
CCN(C(=O)CN1CCN(c2ccc(O)cc2)CC1)c1c(N)n(Cc2ccccc2)c(=O)[nH]c1=O	2	9	-12	12
COc1ccc2c(c1)C1CC(C)(NC(=O)C1S(=O)(=O)c1ccc(F)cc1)O2 (stereo not given)	.	69*	.	.
Cc1oc2c(CN3CCCC3)c(O)ccc2c(=O)c1Oc1ccccc1Br	-25	19*	5	-5
